Several values for one entry are separate records, joined by “and”; a condition that tells them apart may be missing. Equal values may be shown once. Among all 350,000 compounds or so, about 6,000 (1.7%) were called active. Inconclusive results (about 5%) are left out. The sample holds actives, similar compounds and a random draw of the others, so the mix is not that of the screen. No stated cut-off is given here; in the data, active means CPE inhibition above about 20% (passing the limit was not always enough); inconclusive means no clear call, values can overlap the other calls; tested in BHK-21 cells.

A short description of this experiment: inhibitors of DENV2 cytopathic effect, primary screen, cell-based, plate reader, single concentration (AID 651640).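 Further: 0% = median of neutral control wells and 100% = median of positive control wells.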 The settings on record: DENV2-infected cells, cytopathic effect rescue, at 9.99 µM, stronger effect = higher value. For orientation: Damage to the host cells serves as the signal in cytopathic effect assays.
`C[C@H](CO)N1C[C@H](C)[C@@H](CN(C)Cc2ccc(Cl)c(Cl)c2)Oc2ccc(NC(=O)Nc3ccc(C(F)(F)F)cc3)cc2CC1=O`: the CPE inhibition is -2.55% (inactive).
As to `CN1C(=O)c2cc(NC(=O)C3CCOCC3)ccc2OC[C@@H]2O[C@@H](CC(=O)NCC3CC3)CC[C@@H]21`, the CPE inhibition is -9.75% (inactive).
Turning to `C[C@@H]1CCCCO[C@H](CN(C)S(=O)(=O)c2ccc(Cl)cc2)[C@H](C)CN([C@@H](C)CO)C(=O)c2cc(NS(=O)(=O)c3cccs3)ccc2O1`, the CPE inhibition was 63.8% (active).
Consider `CO[C@@H]1CN(C)C(=O)c2ccc(NC(=O)c3ccc(F)cc3)cc2OC[C@H](C)N(C(=O)c2ccc(F)cc2)C[C@@H]1C`, for which the CPE inhibition was -1.44% (inactive).
As to `COCC(=O)N1[C@H](CO)[C@H](c2ccccc2-c2ccc(C)cc2)[C@@H]1C#N`, the CPE inhibition is -2.92% (inactive).
Consider `C[C@@H]1CCCCO[C@H](CN(C)Cc2ccc3c(c2)OCO3)[C@H](C)CN([C@@H](C)CO)C(=O)c2cc(NS(=O)(=O)c3cccs3)ccc2O1`, for which the CPE inhibition is -2.06% (inactive) and 0.641% (inactive).
`C[C@@H]1CN([C@@H](C)CO)C(=O)c2cc(NC(=O)Cc3ccccc3)ccc2O[C@@H]1CN(C)Cc1ccc(Oc2ccccc2)cc1`: the CPE inhibition was -2.18% (inactive).
As for `Cc1noc(C)c1NC(=O)N(C)C[C@@H]1OCCCC[C@H](C)Oc2ccc(NC(=O)NC3CCCCC3)cc2C(=O)N([C@H](C)CO)C[C@@H]1C`, the CPE inhibition was -0.006% (inactive).
In the case of `CCC(=O)Nc1ccc2c(c1)C(=O)N(C)C[C@H](OC)[C@H](C)CN(C(=O)c1ccccc1F)[C@@H](C)CO2` it was 23.7% (active).
Take `COc1ccc2c3c(n(C)c2c1)[C@@H](CO)N(CC1CC1)CC31CCN(C(=O)c2cccc(F)c2)CC1`: the CPE inhibition is -5.77% (inactive).
In the case of `COc1cccc(CNC(=O)C[C@H]2CC[C@@H](NC(C)=O)[C@@H](CO)O2)c1` it was -0.331% (inactive); in that of `C[C@@H]1CCCCO[C@@H](CN(C)Cc2ccncc2)[C@H](C)CN([C@@H](C)CO)C(=O)c2cc(NS(=O)(=O)c3ccccc3)ccc2O1`, -0.228% (inactive); in that of `C[C@@H]1CN([C@@H](C)CO)C(=O)c2cc(C3=CCCC3)cnc2O[C@H]1CN(C)Cc1ccccc1F`, 3.87% (inactive).
On to `O=C(CN1CCOCC1)NC[C@@H]1N[C@@H](CO)[C@@H]1c1ccc(-c2ccccc2)cc1`, for which the CPE inhibition is 29.8% (active).
Regarding `C[C@@H]1CCCCO[C@H](CN(C)C(=O)NC2CCCCC2)[C@H](C)CN([C@H](C)CO)C(=O)c2cc(NC(=O)Nc3ccc(F)cc3)ccc2O1`, the CPE inhibition was -5.97% (inactive).
In the case of `CCCC(=O)Nc1ccc2c(c1)OC[C@H](C)N(C(=O)CC)C[C@H](C)[C@@H](OC)CN(C)C2=O` it was 25.3% (active); in that of `C[C@@H]1CCCCO[C@@H](CN(C)S(C)(=O)=O)[C@H](C)CN([C@@H](C)CO)C(=O)c2cc(NC(=O)Nc3ccc4c(c3)OCO4)ccc2O1`, 12.2% (inactive); in that of `C[C@@H](NC(=O)C[C@@H]1CC[C@@H]2[C@H](COC[C@@H](O)CN2C(=O)Nc2cccc(F)c2)O1)c1ccccc1`, 24.3% (active).
As to `O=C(C[C@H]1C[C@H]2c3cc(NC(=O)Nc4ccc(F)cc4)ccc3O[C@H]2[C@H](CO)O1)NCC1CC1`, the CPE inhibition is -5.03% (inactive).
For the molecule `COc1ccc(S(=O)(=O)N(C)C[C@@H]2OCCCC[C@H](C)Oc3ccc(NC(=O)NC4CCCCC4)cc3C(=O)N([C@H](C)CO)C[C@H]2C)cc1`, the CPE inhibition was -9.88% (inactive).
On to `CCC(=O)Nc1ccc2c(c1)OC[C@H](C)N(C(=O)c1ccncc1)C[C@H](C)[C@H](OC)CN(C)C2=O`, for which the CPE inhibition was -6.05% (inactive).
As for `CN1C(=O)c2cc(NC(=O)c3cnccn3)ccc2OC[C@@H]2O[C@H](CC(=O)O)CC[C@@H]21`, the CPE inhibition was 0.738% (inactive).
On to `Cc1ccccc1S(=O)(=O)N1[C@@H](c2cccc(Cl)c2)C(C(=O)O)=CC[C@H]1c1ccc(Cl)cc1`, for which the CPE inhibition was 6.18% (inactive).
In the case of `O=C(CSc1ncnc2sccc12)N1CCN(C(=O)c2cccs2)CC1` it was 2.68% (inactive).
In the case of `Cc1cc(NS(=O)(=O)c2ccc(NC(=S)NC(=O)c3ccc(F)cc3Cl)cc2)no1` it was 78.9% (active); in that of `CCC(CO)Oc1cc(NC(=O)c2cccc(F)c2)c2ncn(C(C)C)c2c1` (stereo unspecified), -10.5% (inactive).
As for `Nc1ccccc1-c1cn(CC(=O)Nc2ccon2)nn1`, the CPE inhibition was 15.8% (inactive).
`C[C@@H](NC(=O)C[C@@H]1CC[C@@H](NC(=O)C2CCOCC2)[C@@H](CO)O1)c1ccccc1`: the CPE inhibition was 11.3% (inactive).
Regarding `Cc1ccc(S(=O)(=O)N2[C@@H](c3ccccc3F)C(C(=O)O)=CC[C@H]2c2ccc(Cl)cc2)cc1`, the CPE inhibition was -10.7% (inactive).
As to `CO[C@@H]1CN(C)C(=O)c2cc(NS(=O)(=O)c3cn(C)cn3)ccc2OC[C@@H](C)NC[C@H]1C`, the CPE inhibition was -0.807% (inactive).
`CN1OC[C@@H]2CN(C(=O)c3cccc4ccccc34)[C@H](c3ccc(N4CCCCC4)cc3)C[C@@H]21`: the CPE inhibition was 1.89% (inactive).
For `CN(C)CC(=O)N[C@H]1CC[C@H](CCNC(=O)Nc2ccc(F)cc2)O[C@H]1CO`, the CPE inhibition is 6.32% (inactive).
Consider `CC(C)NC(=O)N(C)C[C@H]1Oc2cc(-c3cncnc3)ccc2S(=O)(=O)N([C@@H](C)CO)C[C@H]1C`, for which the CPE inhibition was 12.5% (inactive).
In the case of `CO[C@@H]1CN(C)C(=O)c2cc(NC(=O)C3CCOCC3)ccc2OC[C@@H](C)NC[C@@H]1C`, the CPE inhibition was 23.2% (active).
With `C[C@H](CO)N1C[C@H](C)[C@@H](CN(C)CC2CC2)Oc2ccc(NC(=O)Nc3ccccc3)cc2CC1=O`, the CPE inhibition is 7.45% (inactive).
In the case of `C[C@H]1CN([C@@H](C)CO)C(=O)c2cc(C3=CCCC3)cnc2O[C@@H]1CN(C)C(=O)c1ccccc1` it was -6.29% (inactive).

(Values after PubChem BioAssay AID651640 (Broad Institute, 2012).)
